This passage reports thermal melting temperature results from the supplement of paper PMC7726561.

First the molecules themselves.
B1: unnamed (peptide)
chain: SLMDPNKFLLL
B2: unnamed (peptide)
chain: VLQGKLAEV
B3: unnamed (peptide)
chain: HLAIKLEQV
B4: unnamed (peptide)
chain: KIIEYSVYL
B5: unnamed (peptide)
chain: ALAPAPPQV
B6: unnamed (peptide)
chain: GLSTEGIYRV
B7: unnamed (peptide)
chain: ILDAGGHNVTI
B8: unnamed (peptide)
chain: KVIDYVPGI
B9: unnamed (peptide)
chain: NLFNRYPAL
B10: unnamed (peptide)
chain: FLMDFIHQV
B11: unnamed (peptide)
chain: FLMKNSDLYGA
B12: unnamed (peptide)
chain: ALLDRIVSV
B13: unnamed (peptide)
chain: NIIPYITNV
B14: unnamed (peptide)
chain: SLLPEGPPAI
B15: unnamed (peptide)
chain: LLAEDDELHL
B16: unnamed (peptide)
chain: FLDHIIASV
B17: unnamed (peptide)
chain: ALAPGVRAV
B18: unnamed (peptide)
chain: YLPEDFIRVG
B19: unnamed (peptide)
chain: LLQEVEHQL
B20: unnamed (peptide)
chain: ALFPGDVDRL
B21: unnamed (peptide)
chain: WLIEDGKVVTV
B22: unnamed (peptide)
chain: AMNISVPQV
B23: unnamed (peptide)
chain: FLAELPGSLSL
B24: unnamed (peptide)
chain: ILEEKGLSQV
B25: unnamed (peptide)
chain: LLSDVRFVL
B26: unnamed (peptide)
chain: LLRDGIELV
B27: unnamed (peptide)
chain: AMSNLVPPVEL
B28: unnamed (peptide)
chain: RLGEAEGLMKV
B29: unnamed (peptide)
chain: FILDFYEKV
B30: unnamed (peptide)
chain: KIFEMGPVFTL
B31: unnamed (peptide)
chain: ALLDGRLQV
B32: unnamed (peptide)
chain: FILPHISTA
B33: unnamed (peptide)
chain: LADETLLKV
B34: unnamed (peptide)
chain: GLDPNKPPEL
B35: unnamed (peptide)
chain: VLGRVNLV
B36: unnamed (peptide)
chain: HLDEAIHVL
B37: unnamed (peptide)
chain: VLLGEVNIRL
B38: unnamed (peptide)
chain: SLLNPPETLNL
B39: unnamed (peptide)
chain: TLLGNIHAV
B40: unnamed (peptide)
chain: GLLENIPRV
B41: unnamed (peptide)
chain: YLHDQNPDAAL
B42: unnamed (peptide)
chain: VLLKARLVPA
B43: unnamed (peptide)
chain: VTTDIQVKV
B44: unnamed (peptide)
chain: FLLLPGPSAA
B45: unnamed (peptide)
chain: HLFETISQA
B46: unnamed (peptide)
chain: GLDPQGDRSFL
B47: unnamed (peptide)
chain: FLPQGFPDSV
B48: unnamed (peptide)
chain: SIHDVTFQV
B49: unnamed (peptide)
chain: SMSADVPLV
B50: unnamed (peptide)
chain: ALLKIEGVYA
B51: unnamed (peptide)
chain: ILLDNDHYA
B52: unnamed (peptide)
chain: FLDPNNIPKA
B53: unnamed (peptide)
chain: YLSPDLSKV
B54: unnamed (peptide)
chain: LLDPNVKSIFV
B55: unnamed (peptide)
chain: FLDITNPKAV
B56: unnamed (peptide)
chain: FLDITNPKA

In all, about 1,100 sequences were measured (“thermal melting temperature (Tm) of peptide-HLA complex”: median about 58, lowest 2% from about 42 on). This excerpt belongs to a sample that is enriched for the lowest values.
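Also: lysates heated 10 min at 37–73 °C, complexes pulled down with pan-HLA I antibody, peptide signal by DIA-MS relative to 37 °C, Tm where half the complex is unfolded.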

The target of this test is HLA-A*02:01. In words: thermal melting temperature (Tm) of peptide-HLA complex; higher = more thermostable pHLA complex. As to conditions: C1R-A*02:01.
B1 displayed a thermal melting temperature of 55.1 °C.

Turning to B2, the thermal melting temperature came to 53.5 °C.

Sequence B3 had a thermal melting temperature of 59.5 °C.

On to B4, for which the thermal melting temperature is 59.5 °C.

In the case of B5, the thermal melting temperature amounted to 62.1 °C.

B6 showed a thermal melting temperature of 60.9 °C.

Regarding B7, the thermal melting temperature was 54.5 °C.

B8 registered a thermal melting temperature of 58.8 °C.

In turn, B9 came in with a thermal melting temperature of 58.4 °C.

As for B10, the thermal melting temperature is 62.2 °C.

In turn, B11 came in with a thermal melting temperature of 58.4 °C.

The sequence B12 gave a thermal melting temperature of 64.2 °C.

For the sequence B13, the thermal melting temperature is 51.4 °C.

In turn, B14 returned a thermal melting temperature of 57.8 °C.

Regarding B15, the thermal melting temperature is 44.2 °C.

Consider B16, for which the thermal melting temperature is 61.4 °C.

B17 displayed a thermal melting temperature of 60.2 °C.

The sequence B18 showed a thermal melting temperature of 46.8 °C.

B19 displayed a thermal melting temperature of 57.8 °C.

Sequence B20 registered a thermal melting temperature of 54.3 °C.

Turning to B21, the thermal melting temperature stood at 58.3 °C.

On to B22, for which the thermal melting temperature stood at 58.1 °C.

In turn, B23 registered a thermal melting temperature of 49.3 °C.

Sequence B24 came in with a thermal melting temperature of 59.1 °C.

In the case of B25, the thermal melting temperature was 54.8 °C.

The sequence B26 had a thermal melting temperature of 57.8 °C.

As to B27, the thermal melting temperature came out at 53.7 °C.

In turn, B28 had a thermal melting temperature of 56.4 °C.

B29 showed a thermal melting temperature of 41.8 °C.

B30 showed a thermal melting temperature of 52.7 °C.

B31 returned a thermal melting temperature of 60.7 °C.

Take B32: the thermal melting temperature was 55.7 °C.

The sequence B33 yielded a thermal melting temperature of 55.2 °C.

Turning to B34, the thermal melting temperature amounted to 61 °C.

B35 displayed a thermal melting temperature of 45.9 °C.

In the case of B36, the thermal melting temperature amounted to 51.9 °C.

In the case of B37, the thermal melting temperature is 55.2 °C.

The sequence B38 displayed a thermal melting temperature of 54.9 °C.

With B39, the thermal melting temperature came out at 59.5 °C.

B40 yielded a thermal melting temperature of 64.8 °C.

For the sequence B41, the thermal melting temperature turned out to be 59 °C.

For B42, the thermal melting temperature worked out at 59.7 °C.

As for B43, the thermal melting temperature stood at 47.3 °C.

The sequence B44 displayed a thermal melting temperature of 47 °C.

For B45, the thermal melting temperature was found to be 54.9 °C.

For B46, the thermal melting temperature was 57 °C.

Take B47: the thermal melting temperature stood at 45.8 °C.

Take B48: the thermal melting temperature was determined as 57.4 °C.

Turning to B49, the thermal melting temperature is 61.3 °C.

B50: the thermal melting temperature was determined as 59.4 °C.

Take B51: the thermal melting temperature came out at 50.4 °C.

Consider B52, for which the thermal melting temperature came out at 61.3 °C.

Take B53: the thermal melting temperature was 61.9 °C.

Regarding B54, the thermal melting temperature was 62.2 °C.

B55 displayed a thermal melting temperature of 40.7 °C.

B56 gave a thermal melting temperature of 58.3 °C.
